# Results filed as inconclusive are left out. Values without a mark were called inactive. Calls of active or inactive are those of the source. Calls come from the whole dose curve; as a rule, active = well fitted cell-killing curve with a large enough effect; inconclusive = small, poorly fitted or top-dose-only effect, or effect the other way; inactive = no such curve, though single readings can be large or run the other way.
# How the values were obtained:
# [1] = Quantitative High-Throughput drug screen in 47 multiple myeloma cell lines against the NCATS MIPE library collection: LP1_DSMZ cell viability assay (AID 1918982); note: nearly all actives have a fitted effect of over 35% in size
# In short: (§1)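 Inhibition of viability over 48 h was scored by ATP content (CellTiter-Glo) in 500-cell wells. Zero and full viability were defined by media-only and DMSO-only wells.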
# [2] = Quantitative High-Throughput drug screen in 47 multiple myeloma cell lines against the NCATS MIPE library collection: KMS28PE_JCRB cell viability assay (AID 1918983); note: nearly all actives have a fitted effect of over 35% in size
# In short: as §1
# [3] = Quantitative High-Throughput drug screen in 47 multiple myeloma cell lines against the NCATS MIPE library collection: L363_DSMZ cell viability assay (AID 1918984); note: nearly all actives have a fitted effect of over 40% in size
# In short: as §1
# [4] = Quantitative High-Throughput drug screen in 47 multiple myeloma cell lines against the NCATS MIPE library collection: KMS34_JCRB cell viability assay (AID 1918985); note: nearly all actives have a fitted effect of over 40% in size
# In short: as §1
# [5] = Quantitative High-Throughput drug screen in 47 multiple myeloma cell lines against the NCATS MIPE library collection: OCIMY7_PLB cell viability assay (AID 1918987); note: nearly all actives have a fitted effect of over 65% in size
# In short: as §1
# [6] = Quantitative High-Throughput drug screen in 47 multiple myeloma cell lines against the NCATS MIPE library collection: OCIMY5_PLB cell viability assay (AID 1918988); note: nearly all actives have a fitted effect of over 65% in size
# In short: as §1
# [7] = Quantitative High-Throughput drug screen in 47 multiple myeloma cell lines against the NCATS MIPE library collection: OPM1_PLB cell viability assay (AID 1918989); note: nearly all actives have a fitted effect of over 40% in size
# In short: as §1
# [8] = Quantitative High-Throughput drug screen in 47 multiple myeloma cell lines against the NCATS MIPE library collection: SKMM1_PLB cell viability assay (AID 1919863); conditions: SKMM1 myeloma viability, CellTiter-Glo ATP, 48 h; viability: stronger effect = lower value; note: nearly all actives have a fitted effect of over 35% in size; for viability: series mostly up to about 46 µM
# In short: as §1
# [9] = Quantitative High-Throughput drug screen in 47 multiple myeloma cell lines against the NCATS MIPE library collection: U266_ATCC cell viability assay (AID 1919864); note: nearly all actives have a fitted effect of over 35% in size
# In short: as §1
# [10] = Quantitative High-Throughput drug screen in 47 multiple myeloma cell lines against the NCATS MIPE library collection: XG6_PLB cell viability assay (AID 1919865); note: nearly all actives have a fitted effect of over 40% in size
# In short: as §1
# Potency is the fitted concentration of half-maximal effect.
SMILES,Potency [1],Potency [2],Potency [3],Potency [4],Potency [5],Potency [6],Potency [7],Potency [8],Potency [9],Potency [10],viability [8]
Nc1ccccc1NC(=O)c1ccc(CNc2nccc(-c3cccnc3)n2)cc1,2090 nM (active),2960 nM (active),1180 nM (active),935 nM (active),526 nM (active),833 nM (active),264 nM (active),1660 nM (active),1660 nM (active),2640 nM (active),
CCCCOc1c(C(=O)c2c(F)cc(C)cc2F)cnc2n[nH]cc12,3320 nM (active),5900 nM (active),3320 nM (active),2350 nM (active),4180 nM (active),4180 nM (active),11800 nM (active),5260 nM (active),13200 nM (active),2350 nM (active),
CN1CCC(CNc2ccc3ncc(-c4cccc(OC(F)(F)F)c4)n3n2)CC1,26400 nM (active),18700 nM (active),7430 nM (active),20900 nM (active),4690 nM (active),14800 nM (active),6620 nM (active),23500 nM (active),9350 nM (active),5900 nM (active),
CNC(=O)c1c(F)cccc1Nc1nc(Nc2cc3c(cc2OC)CCN3C(=O)CN(C)C)nc2[nH]ccc12,16600 nM (active),132 nM (active),inactive,8330 nM (active),105 nM (active),1660 nM (active),7430 nM (active),10500 nM (active),3320 nM (active),2350 nM (active),
O=C(C=Cc1cccc(S(=O)(=O)Nc2ccccc2)c1)NO,2700 nM (active),3820 nM (active),855 nM (active),1360 nM (active),2150 nM (active),1210 nM (active),1910 nM (active),4290 nM (active),,4810 nM (active),
CCN(CC)CCCCNc1ncc2cc(-c3cc(OC)cc(OC)c3)c(NC(=O)NC(C)(C)C)nc2n1,16600 nM (active),6620 nM (active),14800 nM (active),33200 nM (active),18700 nM (active),16600 nM (active),14800 nM (active),,18700 nM (active),5900 nM (active),
CCOc1cc2ncc(C#N)c(Nc3ccc(F)c(Cl)c3)c2cc1NC(=O)C=CCN(C)C,10500 nM (active),14800 nM (active),,4690 nM (active),74.3 nM (active),264 nM (active),11800 nM (active),16600 nM (active),,2640 nM (active),
Cc1cn(-c2cc(NC(=O)c3ccc(C)c(Nc4nccc(-c5cccnc5)n4)c3)cc(C(F)(F)F)c2)cn1,23500 nM (active),20900 nM (active),inactive,,inactive,,inactive,26400 nM (active),inactive,,
CCN1CCN(CC(=O)Nc2ccc(-c3cccc4c(=O)cc(N5CCOCC5)oc34)c3sc4ccccc4c23)CC1,1480 nM (active),5260 nM (active),33.2 nM (active),2090 nM (active),46.9 nM (active),,264 nM (active),,18700 nM (active),2350 nM (active),
CN1CCN(c2cc(C(=O)Nc3ccc4c(c3)-c3c(c(C(N)=O)nn3-c3ccc(F)cc3)CC4)c(Cl)cn2)CC1,23500 nM (active),23500 nM (active),4180 nM (active),,187 nM (active),,9350 nM (active),26400 nM (active),2960 nM (active),,
CC(=O)c1c(C)c2cnc(Nc3ccc(N4CCNCC4)cn3)nc2n(C2CCCC2)c1=O,5900 nM (active),18700 nM (active),23500 nM (active),,,11800 nM (active),18700 nM (active),16600 nM (active),20900 nM (active),14800 nM (active),
c1cc(-c2cnn3cc(-c4ccc(OCCN5CCCCC5)cc4)cnc23)ccn1,13200 nM (active),11800 nM (active),,13200 nM (active),2090 nM (active),4690 nM (active),4180 nM (active),20900 nM (active),13200 nM (active),4180 nM (active),
Nc1nc(NCCNc2ncc(-n3ccnc3)c(-c3ccc(Cl)cc3Cl)n2)ccc1[N+](=O)[O-],11800 nM (active),23500 nM (active),5260 nM (active),,5260 nM (active),18700 nM (active),5260 nM (active),,inactive,2350 nM (active),
CC(C)(C)c1cnc(CSc2cnc(NC(=O)C3CCNCC3)s2)o1,105 nM (active),132 nM (active),,296 nM (active),2350 nM (active),74.3 nM (active),296 nM (active),264 nM (active),118 nM (active),209 nM (active),
O=C(O)Cn1nnc(-c2cc(N3CCC(Oc4cc(F)ccc4Br)CC3)no2)n1,inactive,inactive,inactive,,,,inactive,,inactive,inactive,126%
Cc1ccc(NC(=O)C2(c3ccc4c(c3)OC(F)(F)O4)CC2)nc1-c1cccc(C(=O)O)c1,66.2 nM (active),41.8 nM (active),29.6 nM (active),93.5 nM (active),132 nM (active),,148 nM (active),74.3 nM (active),29.6 nM (active),66.2 nM (active),
C[C@@H](Oc1cc(-c2cnn(C3CCNCC3)c2)cnc1N)c1c(Cl)ccc(F)c1Cl,14800 nM (active),11800 nM (active),4690 nM (active),11800 nM (active),3320 nM (active),,5900 nM (active),7430 nM (active),14800 nM (active),2350 nM (active),
C=CC(=O)Nc1cc2c(Nc3ccc(F)c(Cl)c3)ncnc2cc1OCCCN1CCOCC1,16600 nM (active),18700 nM (active),,14800 nM (active),296 nM (active),5900 nM (active),2960 nM (active),16600 nM (active),18700 nM (active),1660 nM (active),
O=C(NC1CCNCC1)c1[nH]ncc1NC(=O)c1c(Cl)cccc1Cl,264 nM (active),235 nM (active),469 nM (active),418 nM (active),3720 nM (active),,1870 nM (active),526 nM (active),,469 nM (active),
Cc1c(C)n(Cc2ccc(-c3ccccc3C(=O)O)cc2)c2ccc(C(=O)N[C@@H](C)c3ccc([N+](=O)[O-])cc3)cc12,inactive,inactive,93.5 nM (active),,,,,,,,123%
CNc1nccc(-c2cccnc2Oc2cc(C(=O)Nc3cccc(C(F)(F)F)c3)ccc2C)n1,23500 nM (active),20900 nM (active),14800 nM (active),14800 nM (active),1660 nM (active),,13200 nM (active),18700 nM (active),16600 nM (active),2350 nM (active),
COc1cc2c(cc1-c1c(C)noc1C)ncc1[nH]c(=O)n([C@H](C)c3ccccn3)c12,372 nM (active),662 nM (active),,469 nM (active),18700 nM (active),1050 nM (active),1480 nM (active),743 nM (active),18700 nM (active),5260 nM (active),
Cc1[nH]nc2ccc(-c3cncc(OC[C@@H](N)Cc4ccccc4)c3)cc12,4180 nM (active),4180 nM (active),935 nM (active),4690 nM (active),33.2 nM (active),,2350 nM (active),,59 nM (active),935 nM (active),
CCCNC(=O)Nc1ccc(Oc2ncnc3cc(OC)c(OC)cc23)cc1Cl,inactive,inactive,inactive,inactive,,,inactive,,,inactive,116%
CC(C)c1cnn2c(NCc3ccccc3)cc(N[C@@H](CO)[C@H](O)CO)nc12,264 nM (active),296 nM (active),,662 nM (active),235 nM (active),235 nM (active),235 nM (active),372 nM (active),296 nM (active),235 nM (active),
O=C(Cc1ccc(-c2ccc(OCCN3CCOCC3)cc2)cn1)NCc1ccccc1,41.8 nM (active),46.9 nM (active),,14.8 nM (active),1 nM (active),11.8 nM (active),29.6 nM (active),16.6 nM (active),93.5 nM (active),,
Cc1ccc2nc(NC(=O)CSc3nc4c(c(=O)n3-c3ccccc3)SCC4)sc2c1,8330 nM (active),23500 nM (active),11800 nM (active),,,7430 nM (active),16600 nM (active),11800 nM (active),20900 nM (active),14800 nM (active),
COCCn1c2c([n+](Cc3cnccn3)c1C)C(=O)c1ccccc1C2=O,13.2 nM (active),26.4 nM (active),,5.3 nM (active),296 nM (active),7.4 nM (active),29.6 nM (active),37.2 nM (active),5.9 nM (active),20.9 nM (active),
CN1c2cc(O)c(N=NC(N)=O)cc2CC1S(=O)(=O)O (stereo unspecified),inactive,inactive,inactive,inactive,,inactive,inactive,,,,97.7%
Cc1nc(Nc2n[nH]c3c2CN(C(=O)N[C@H](CN(C)C)c2ccccc2)C3(C)C)c2sccc2n1,7.9 nM (active),418 nM (active),,469 nM (active),209 nM (active),662 nM (active),469 nM (active),743 nM (active),526 nM (active),372 nM (active),

# Reference: PubChem BioAssay (NCATS)
